Screens as filed in PubChem BioAssay.
POLH inh: inhibitors of human DNA polymerase eta | Q9Y253 | recombinant Pol eta, fluorescent DNA replication assay | Potency, µM (titrated, usually from 114 µM), for the others: at the highest dose activity change, negative = inhibition, hits mostly inhibitors | hit rate 1.2% among 390,000 | AID 588591; further: potency means the concentration at half of the fitted maximal effect; on the % scale 0 is the no-effect control and ±100 the full control effect
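Pol eta (10 nM) was preincubated with compounds for 15 min at room temperature, after which fluorescent replication substrate (50 nM final) was added to start the reaction. Fluorescence was read kinetically at 0 and 10 min.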
Pol beta inh: inhibitors of human DNA polymerase beta; Potency, µM (doses to about 114 µM), without a hit: at the top dose activity change, negative = inhibition, hits mostly inhibitors; Pol beta primer extension/strand displacement, fluorescence kinetic; hit rate 1.3% among 340,000; P06746; further: potency means the concentration at half of the fitted maximal effect; on the % scale 0 is the no-effect control and ±100 the full control effect
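Homogeneous kinetic assay of primer extension and strand displacement by 10 nM Pol beta, preincubated 15 min at room temperature with compound before 50 nM substrate (final) was added. Read at 0 and 10 min; four-parameter Hill fit.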
POLI inh: inhibitors of human DNA polymerase iota | Pol iota fluorescent replication assay, 10 min | Potency, µM (top dose mostly 115 µM), inactives show at the top dose activity, negative = inhibition, actives largely listed as inhibitors | hit rate 1% among 390,000 | AID 588590; further: potency means the concentration at half of the fitted maximal effect
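Pol iota at 10 nM preincubated 15 min with compounds at room temperature; reaction started with fluorescent substrate, 50 nM final. Fluorescence read kinetically at 0 and 10 min; buffer-only wells as negative control.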
Pol kappa inh: DNA polymerase kappa (human) inhibition; Q9UBT6; purified Pol kappa, fluorescent DNA synthesis assay, 10 min; Potency, µM (titrated, usually from 107 µM), without a hit: at the highest dose activity, negative = inhibition, hits mostly inhibitors; hit rate 0.53% among 400,000; further: potency means the concentration at half of the fitted maximal effect; on the % scale 0 is the no-effect control and ±100 the full control effect
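10 nM Pol kappa was preincubated with compounds for 15 min at room temperature. Reaction started with 50 nM (final) substrate. Fluorescence read kinetically at 0 and 10 min.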
PI5P4Ka inh: blocks human PI5P4K alpha kinase activity; max response, %; P48426; PI5P4Kalpha enzyme, ADP-Glo luminescence, 60 min; hits give low values; hit rate 1.2% among 330,000; active means max response of -50% or lower; inconclusive means between -30% and -50%; inactive means -30% or higher; further: value at the top dose of about 77 µM; on the % scale 0 is the no-effect control and ±100 the full control effect
Target sequence (P48426 whole entry, looked up): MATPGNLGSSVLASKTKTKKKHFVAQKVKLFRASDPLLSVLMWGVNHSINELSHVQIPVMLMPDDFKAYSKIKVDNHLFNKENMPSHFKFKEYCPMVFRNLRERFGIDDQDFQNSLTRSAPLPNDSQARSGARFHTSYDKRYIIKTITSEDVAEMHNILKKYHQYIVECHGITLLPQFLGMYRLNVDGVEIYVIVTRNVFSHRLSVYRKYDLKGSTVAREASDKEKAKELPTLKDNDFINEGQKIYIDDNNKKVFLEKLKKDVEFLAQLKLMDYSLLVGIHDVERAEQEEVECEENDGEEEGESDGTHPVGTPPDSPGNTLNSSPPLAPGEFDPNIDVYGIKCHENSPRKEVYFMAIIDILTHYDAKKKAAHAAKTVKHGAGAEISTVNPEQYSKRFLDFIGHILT
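Controls without substrate or without enzyme flank wells where PI5P4Kalpha converts substrate using 5 microM ATP (final). Incubation lasts 60 minutes at room temperature; ADP formed is read by ADP-Glo luminescence.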
WRN inhibitor: blocks human WRN helicase; hit rate 0.46% among 360,000; Potency, µM (titrated, usually from 114 µM), without a hit: at the top dose activity change, negative = inhibition, usual class: inhibitors; Q14191; WRN helicase unwinding, fluorescent forked duplex, kinetic; AID 651768; further: potency means the concentration at half of the fitted maximal effect; on the % scale 0 is the no-effect control and ±100 the full control effect; nearly all actives have a fitted effect of over 55% in size
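Enzyme (20 nM final) and test compound sit together 15 min at room temperature before substrate addition. Substrate is a single-forked duplex oligonucleotide (100 nM) labelled with fluorophore and quencher, with 2 mM ATP; helicase unwinding raises red fluorescence, read kinetically.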
* = called active by the depositor; [ ] = another dose, or the depositor's remark. Sampled rows, rich in hits. Any-hit rate of the full collection: about 2.8%. Unless noted, the call rests on the fitted dose curve; in most records, active means well fitted curve in the direction sought with a large enough effect; inconclusive means small, poorly fitted or top-dose-only effect, or another doubt; inactive means no such curve, though single readings can be large; an effect the other way counts as inactive or inconclusive.

How did O=C(OCc1ccc([N+](=O)[O-])cc1)C1CC(=O)N(CCc2ccccc2)C1 (stereo unspecified) do in these assays?
POLH inh: -7%; POLI inh: 9%; Pol kappa inh: -14%; PI5P4Ka inh: -2; WRN inhibitor: -18%

How did Nc1c(N=Nc2ccc(-c3ccc(N=Nc4cc(S(=O)(=O)O)c5ccccc5c4N)cc3)cc2)cc(S(=O)(=O)O)c2ccccc12 do in these assays?
Pol kappa inh: 1.1µM*

What do the screens show for `CC(C)c1ccc(/C=c2\sc3n(c2=O)C(N)=C(C#N)C(c2ccc(C(C)C)cc2)C=3C(N)=O)cc1` (stereo unspecified)?
POLH inh: 5%; POLI inh: 47%; Pol kappa inh: -17%; PI5P4Ka inh: inconclusive; WRN inhibitor: 2%

What do the screens show for `NS(=O)(=O)c1ccc(N/N=C/c2ccc(O)cc2O)c([N+](=O)[O-])c1`?
POLH inh: inconclusive; Pol beta inh: 25µM*; POLI inh: 50µM*; Pol kappa inh: inconclusive; PI5P4Ka inh: -11; WRN inhibitor: inconclusive

What do the screens show for `O=C(Nc1cc2c(cc1[N+](=O)[O-])OCCO2)c1cccnc1`?
POLH inh: 0%; POLI inh: 25%; Pol kappa inh: -2%; PI5P4Ka inh: -6; WRN inhibitor: -3%

What do the screens show for `CCc1ccc(S(=O)(=O)NCc2ccc(C(=O)NCCN(Cc3ccccc3)C(C)C)cc2)cc1`?
PI5P4Ka inh: 10; WRN inhibitor: -9%

How did Cc1ccc(C(=O)CC2(O)C(=O)N(CCc3ccccc3)c3ccc(Cl)cc32)cc1 (stereo unspecified) do in these assays?
POLH inh: -18%; Pol beta inh: -2%; POLI inh: -1%; Pol kappa inh: -16%

What do the screens show for `CCCCOc1ccc(Nc2cc(Cl)ccc2C(=O)O)cn1`?
POLH inh: -13%; Pol beta inh: 40µM*; POLI inh: 75%; Pol kappa inh: -2%; PI5P4Ka inh: 1; WRN inhibitor: -9%

Results for O=C(Nc1ccccc1C(=O)O)c1ccccc1 ?
POLH inh: -18%; Pol beta inh: 32µM*; POLI inh: inconclusive; Pol kappa inh: -13%; WRN inhibitor: -9%

What do the screens show for `Cc1nnc(N2CCCC(C(=O)NCc3ccccc3)C2)c2nn(-c3ccccc3)c(C)c12` (stereo unspecified)?
POLH inh: -11%; Pol beta inh: 29%; POLI inh: 22%; Pol kappa inh: -1%

What do the screens show for `O=C(/C=C/c1ccco1)NC(=S)Nc1ccccc1N1CCCC1`?
POLH inh: 14%; Pol beta inh: 1%; POLI inh: 30%; Pol kappa inh: -18%[60.1 µM]; PI5P4Ka inh: 2; WRN inhibitor: -9%

What do the screens show for `Cc1[nH]c2ccc(C(=O)OC(C)C(=O)NC3(C#N)CCCCC3)cc2c1C` (stereo unspecified)?
POLH inh: -17%; POLI inh: 43%; Pol kappa inh: 0%; PI5P4Ka inh: 0; WRN inhibitor: -4%

Results for NC(=O)[C@@H]1CCCNc2c(F)cc([N+](=O)[O-])cc2C(=O)N[C@@H](CCC(=O)O)C(=O)N[C@@H](CO)C(=O)N1 ?
POLH inh: 3%; Pol beta inh: 11%; POLI inh: inconclusive; Pol kappa inh: -21%; PI5P4Ka inh: -5; WRN inhibitor: -4%

What do the screens show for `O=C(CCCCn1ccc(=O)[nH]c1=O)Nc1ccc(C(=O)O)c(O)c1`?
POLH inh: -10%; POLI inh: 24%; Pol kappa inh: -4%; PI5P4Ka inh: -71*; WRN inhibitor: -4%

What do the screens show for `COc1ccc2ccccc2c1/C=N/N1C(=O)CSC1=S`?
POLH inh: -13%; Pol beta inh: -2%; POLI inh: 29%; Pol kappa inh: -36%; PI5P4Ka inh: -21; WRN inhibitor: inconclusive

Results for COc1ccc(NC(=O)c2oc3ccccc3c2NC(=O)Cc2coc3ccc(C)cc23)cc1 ?
POLH inh: -21%; Pol beta inh: 1%; POLI inh: -8%; Pol kappa inh: -28%
